# From PubChem BioAssay
# Active and inactive are the calls of the source.
# How the values were obtained:
# [1] = optical density shifts of acrAB sulA E. coli – strain DRC41, OD650, 48 h, E. coli filamentation inducer project, primary screen (AID 1152); settings: higher = more signal, called active from +8 up or from −8 down;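 also: E. coli MC1000 strain DRC41 lacking acrAB efflux pump and sulA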
# [2] = probe aLefty1 binding on compound microarray – biochemical, small-molecule microarray, 635/667 nm fluorescence, primary screen (AID 1153); settings: higher = more signal;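 also: score merges spot fluorescence with signal-to-noise ratio from the scanned slide images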
# [3] = plasmodial surface anion channel blockers, osmotic lysis – cell-based, P. falciparum Indochina, OD700, 1 h, primary screen (AID 1154); settings: P. falciparum Indochina infected RBC osmotic lysis, higher = more signal, called active from +8 up or from −8 down
# [4] = plasmodial surface anion channel blockers, osmotic lysis – cell-based, P. falciparum Indochina, OD700, 2 h, primary screen (AID 1155);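 also: lysis reports solute entry through the parasite surface anion channel PSAC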; settings: P. falciparum Indochina infected erythrocytes, higher = more signal, called active from +8 up or from −8 down
# [5] = changes in parasitized red cell lysis, either direction – P. falciparum Indochina, OD700, 3 h, PSAC antagonist project, primary screen (AID 1156); settings: P. falciparum-infected erythrocytes, osmotic lysis, higher = more signal, called active from +8 up or from −8 down
# [6] = plasmodial surface anion channel blockers, osmotic lysis – cell-based, P. falciparum Indochina, OD700, 18 h, primary screen (AID 1157); settings: P. falciparum Indochina infected erythrocytes, osmotic lysis OD700, 18 h; higher = more signal, called active from +8 up or from −8 down
# [7] = S6 kinase pathway phospho-S6 level changes – cell-based, A549, cytoblot, luminescence, serum-stimulated, primary screen (AID 1158); settings: 5 h, higher = more signal;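 also: serum-stimulated A549 lung adenocarcinoma cells; signal is phosphorylated S6 detected by cytoblot immunostaining with HRP secondary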
# [8] = target: NADPH oxidase 2 (Homo sapiens) (UniProt P04839); assay: compounds shifting NOX2 Amplex Red fluorescence – cell-based, HEK293-NOX2, PMA-stimulated, NOX inhibitor project, primary screen (AID 1159); settings: 45 min, higher = more signal, called active from +8 up or from −8 down; also: test concentration not given here
# [9] = target: NADPH oxidase 4 (Homo sapiens) (UniProt Q9NPH5); assay: compounds shifting NOX4 Amplex Red fluorescence – cell-based, HEK293-NOX4, tetracycline-induced, NOX inhibitor project, primary screen (AID 1160); settings: HEK293-NOX4, Amplex Red H2O2 fluorescence, 45 min; higher = more signal, called active from +8 up or from −8 down
# [10] = target: NADPH oxidase 5 (Homo sapiens) (UniProt Q96PH1); assay: compounds shifting NOX5 Amplex Red fluorescence – cell-based, HEK293-NOX5, NOX inhibitor project, primary screen (AID 1161); settings: HEK293-NOX5, ionomycin, 45 min, higher = more signal
# NADPH oxidase 5 (Homo sapiens), sequence (Q96PH1 whole entry, looked up): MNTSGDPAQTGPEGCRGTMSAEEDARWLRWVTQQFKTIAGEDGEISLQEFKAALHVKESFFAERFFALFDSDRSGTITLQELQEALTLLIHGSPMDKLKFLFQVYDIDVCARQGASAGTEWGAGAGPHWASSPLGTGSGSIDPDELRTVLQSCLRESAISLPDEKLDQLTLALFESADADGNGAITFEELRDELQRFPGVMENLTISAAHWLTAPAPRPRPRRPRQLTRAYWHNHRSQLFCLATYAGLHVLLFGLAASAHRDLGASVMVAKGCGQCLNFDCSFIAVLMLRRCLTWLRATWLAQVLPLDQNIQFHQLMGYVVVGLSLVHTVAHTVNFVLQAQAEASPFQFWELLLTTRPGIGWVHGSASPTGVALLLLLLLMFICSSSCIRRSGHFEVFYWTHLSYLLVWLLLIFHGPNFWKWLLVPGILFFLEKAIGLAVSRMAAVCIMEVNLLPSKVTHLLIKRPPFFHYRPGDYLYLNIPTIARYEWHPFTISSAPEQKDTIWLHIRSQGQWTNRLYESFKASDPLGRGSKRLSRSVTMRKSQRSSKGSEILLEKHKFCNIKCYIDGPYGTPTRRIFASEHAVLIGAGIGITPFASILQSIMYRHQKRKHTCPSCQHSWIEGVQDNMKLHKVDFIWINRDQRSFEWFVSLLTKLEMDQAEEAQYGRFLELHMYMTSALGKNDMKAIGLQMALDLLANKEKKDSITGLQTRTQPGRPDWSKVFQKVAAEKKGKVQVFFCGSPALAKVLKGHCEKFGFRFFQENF
# NADPH oxidase 2 (Homo sapiens), sequence (P04839 whole entry, looked up): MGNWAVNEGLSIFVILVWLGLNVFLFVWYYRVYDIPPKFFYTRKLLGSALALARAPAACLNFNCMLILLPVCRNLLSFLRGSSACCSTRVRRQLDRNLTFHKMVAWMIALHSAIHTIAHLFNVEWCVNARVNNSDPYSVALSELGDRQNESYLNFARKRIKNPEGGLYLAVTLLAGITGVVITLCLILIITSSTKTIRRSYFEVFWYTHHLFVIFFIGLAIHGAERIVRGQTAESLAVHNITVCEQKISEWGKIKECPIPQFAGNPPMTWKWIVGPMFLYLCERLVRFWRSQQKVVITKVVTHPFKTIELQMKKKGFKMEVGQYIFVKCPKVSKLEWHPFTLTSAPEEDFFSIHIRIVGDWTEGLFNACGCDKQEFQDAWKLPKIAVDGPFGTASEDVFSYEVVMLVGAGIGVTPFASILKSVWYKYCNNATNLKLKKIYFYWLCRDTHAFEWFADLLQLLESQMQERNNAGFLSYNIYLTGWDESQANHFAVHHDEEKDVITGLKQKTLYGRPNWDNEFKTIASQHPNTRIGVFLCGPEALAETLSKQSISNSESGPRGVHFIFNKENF
# NADPH oxidase 4 (Homo sapiens), sequence (Q9NPH5 whole entry, looked up): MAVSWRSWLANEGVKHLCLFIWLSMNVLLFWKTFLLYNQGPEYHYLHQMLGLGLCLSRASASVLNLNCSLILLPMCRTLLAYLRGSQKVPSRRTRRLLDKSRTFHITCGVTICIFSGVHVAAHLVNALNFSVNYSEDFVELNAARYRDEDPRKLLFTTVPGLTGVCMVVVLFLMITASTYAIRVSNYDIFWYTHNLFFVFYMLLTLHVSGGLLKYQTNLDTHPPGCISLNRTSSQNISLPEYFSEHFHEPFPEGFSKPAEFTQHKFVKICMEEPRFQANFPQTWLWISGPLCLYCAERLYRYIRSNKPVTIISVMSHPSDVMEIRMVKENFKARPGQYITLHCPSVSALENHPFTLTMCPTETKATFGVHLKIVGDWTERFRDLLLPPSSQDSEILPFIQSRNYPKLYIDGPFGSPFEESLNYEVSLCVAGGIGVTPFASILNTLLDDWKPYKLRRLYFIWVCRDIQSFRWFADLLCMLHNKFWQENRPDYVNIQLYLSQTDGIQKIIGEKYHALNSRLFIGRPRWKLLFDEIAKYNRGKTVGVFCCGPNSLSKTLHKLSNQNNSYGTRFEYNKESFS
SMILES,z-score [1],composite z-score [2],z-score [3],z-score [4],z-score [5],z-score [6],z-score [7],z-score [8],z-score [9],z-score [10]
COCCOC(=O)N1C(=O)[C@@]2(c3cc(C#CC4=CCCCC4)ccc31)[C@H](C(=O)N1CCCCCCC1)[C@H]1C(=O)O[C@H](c3ccccc3)[C@H](c3ccccc3)N1[C@@H]2c1ccc(O)cc1,1.63 (inactive),0.93,-0.43 (inactive),-1.2 (inactive),-1.27 (inactive),-1.96 (inactive),2.44,0.67 (inactive),0.257 (inactive),0.871
C[C@@H]1ON(c2ccc(C(=O)OC(C)(C)C)cc2)[C@H](c2ccc(O)cc2)[C@H]1C(=O)N1C(=O)OC[C@H]1Cc1ccccc1,-0.476 (inactive),0.119,3.71 (inactive),0.709 (inactive),-0.348 (inactive),0.87 (inactive),0.363,-0.394 (inactive),-0.43 (inactive),-0.209
CC(C)[Si](C#CCCCC#N)(O[C@H](c1ccccc1)c1cn([C@H](CO)Cc2ccccc2)nn1)C(C)C,1.72 (inactive),-0.187,1.31 (inactive),0.4 (inactive),-0.138 (inactive),0.0616 (inactive),-0.013,-0.777 (inactive),0.789 (inactive),0.317
CN1C(=O)C2C=CC(C(O)c3ccc(F)cc3)N(Nc3ccccc3)C2C1=O (stereo not given),-1.69 (inactive),0.0711,1.24 (inactive),1.05 (inactive),1.45 (inactive),0.582 (inactive),-0.85,-1.41 (inactive),-3.79 (inactive),-3.17
COCCOC(=O)N1C(=O)[C@@]2(c3cc(C#CC4=CCCCC4)ccc31)[C@H](c1ccccc1OCCO)N1[C@H](c3ccccc3)[C@H](c3ccccc3)OC(=O)[C@H]1[C@@H]2C(=O)N1CCCCCCC1,-1.05 (inactive),-0.999,-0.606 (inactive),1.1 (inactive),-0.56 (inactive),0.442 (inactive),-0.56,0.962 (inactive),-1.22 (inactive),0.545
CC(C)(C)OC(=O)CC[C@@]1(C(=O)NCc2ccccc2)N=C(c2ccc(OCCCO)cc2)O[C@@H]1c1ccccc1N=[N+]=[N-],0.775 (inactive),0.347,33.2 (active),30 (active),4.99 (inactive),6.74 (inactive),0.787,-1.8 (inactive),0.457 (inactive),-1.86
COc1ccc([Si](C)(C)[C@@H]2[C@@H](CC(=O)N3Cc4ccccc4C[C@H]3CO)O[C@]3(C(=O)N(C)c4ccccc43)[C@H]2C)cc1,-0.883 (inactive),0.503,11.8 (active),2.87 (inactive),0.368 (inactive),1.21 (inactive),0.884,-0.11 (inactive),0.00429 (inactive),-1.7
COCCOC(=O)N1C(=O)[C@@]2(c3cc(C#CC4=CCCCC4)ccc31)[C@H](c1ccccc1OCCO)N1[C@H](c3ccccc3)[C@H](c3ccccc3)OC(=O)[C@H]1[C@@H]2C(=O)Nc1nc2ccccc2s1,-0.541 (inactive),0.287,3.53 (inactive),1.72 (inactive),-0.507 (inactive),1.54 (inactive),-0.168,1.59 (inactive),0.571 (inactive),1.41
COCCCNC(=O)[C@@]1(Sc2ccc(C)cc2)CC(=O)N(C2CCCCC2)[C@@H]1c1ccc(CO)cc1,-0.204 (inactive),0.0209,0.309 (inactive),0.17 (inactive),0.0051 (inactive),0.326 (inactive),0.0394,0.175 (inactive),-0.512 (inactive),-1.3
C[N+](C)(C)CCCC[C@@H]1NC(=O)[C@H]2C[C@@H](C(=O)NCCCCCCN)[C@@H](c3ccc(O)cc3)N2C1=O,0.429 (inactive),0.284,0.625 (inactive),0.328 (inactive),-2.08 (inactive),0.326 (inactive),0.191,0.00341 (inactive),-1.73 (inactive),0.273
COc1ccc(CN(C2=CC[C@@]3(C(N)=O)C(=O)C(Cl)=C(Cl)C(=O)[C@@]3(C#N)C2)S(=O)(=O)c2ccc(Br)cc2)cc1,1.3 (inactive),-0.0042,5.11 (inactive),-1.24 (inactive),-1.94 (inactive),-2.3 (inactive),0.881,1.76 (inactive),-0.275 (inactive),0.362
CC(C)N1C(=O)c2ccccc2[C@@H](C(=O)NC2CC2)[C@@H]1c1ccc(CO)cc1,0.258 (inactive),0.007,2.06 (inactive),-0.0507 (inactive),-0.0836 (inactive),-0.307 (inactive),0.167,0.393 (inactive),0.708 (inactive),0.442
CC1=C([C@H](O)CCc2ccccc2)[C@H](CO)[C@@H]2C(=O)N(C)C(=O)[C@@H]2C1,1.13 (inactive),0.184,4.81 (inactive),0.403 (inactive),-0.0722 (inactive),-0.0393 (inactive),-0.167,-1.36 (inactive),0.412 (inactive),0.0196
CC(c1ccccc1)C(O)C1C=CC2C(=O)N(c3ccccc3)C(=O)C2N1Nc1ccc([N+](=O)[O-])cc1 (stereo not given),0.179 (inactive),0.175,20.8 (active),5.25 (inactive),0.283 (inactive),1.61 (inactive),-0.438,-0.7 (inactive),-1.18 (inactive),-1.38
Cc1ccc(S[C@]2(C(=O)O)CC(=O)N(Cc3cc(C(F)(F)F)cc(C(F)(F)F)c3)[C@@H]2c2ccc(CO)cc2)cc1,-1.21 (inactive),-0.239,2.76 (inactive),1.01 (inactive),1.44 (inactive),0.769 (inactive),-0.482,0.86 (inactive),-0.271 (inactive),0.0502
CCCCO[C@H]1C[C@H]2C(I)=C[C@@H]1C(=O)[C@]21CO1,-1.55 (inactive),-0.369,-0.0445 (inactive),0.18 (inactive),-0.163 (inactive),-0.16 (inactive),-0.408,0.0778 (inactive),0.609 (inactive),-0.383
Cc1ccc(S[C@]2(C(=O)O)CC(=O)N(C3Cc4ccccc4C3)[C@@H]2c2ccc(CO)cc2)cc1,-0.0458 (inactive),0.212,3.54 (inactive),-0.273 (inactive),0.385 (inactive),-0.333 (inactive),-0.401,-0.0451 (inactive),-0.498 (inactive),1.58
COCCOC(=O)N1C(=O)[C@@]2(c3cc(C#Cc4ccc(OC)cc4)ccc31)[C@H](C(=O)Nc1nc3ccccc3s1)[C@H]1C(=O)O[C@H](c3ccccc3)[C@H](c3ccccc3)N1[C@@H]2c1ccc(O)cc1,1.05 (inactive),0.703,3.75 (inactive),0.756 (inactive),1.2 (inactive),1.22 (inactive),0.709,1.49 (inactive),-0.118 (inactive),0.791
CN1C(=O)C2C=CC(C(O)c3cccc4ccccc34)N(N3CCCCC3)C2C1=O (stereo not given),-1.57 (inactive),-0.0798,0.669 (inactive),0.958 (inactive),-0.284 (inactive),0.878 (inactive),-1.32,-0.671 (inactive),-1.97 (inactive),-0.766
COc1ccc([Si](C)(C)[C@@H]2[C@@H](CC(=O)N(CCO)Cc3ccccc3)O[C@]3(C(=O)N(Cc4cccc(N5C(=O)c6cccc7cccc5c67)c4)c4ccccc43)[C@H]2C)cc1,2.02 (inactive),0.287,4.59 (inactive),0.343 (inactive),-0.667 (inactive),-0.526 (inactive),1.92,1.09 (inactive),1.09 (inactive),3
COc1ccc(-c2cc3c(c(CCc4ccccc4)n2)[Si](C(C)C)(C(C)C)OC3)cn1,-0.0928 (inactive),-0.196,3.8 (inactive),0.745 (inactive),-0.119 (inactive),0.114 (inactive),-0.108,-0.44 (inactive),-0.0624 (inactive),-1.49
COC(=O)c1ccc([C@H](NC(=O)c2ccco2)[C@]2(C)C[C@H]2C2CCCCC2)cc1,-2.39 (inactive),0.527,16.4 (active),2.52 (inactive),1.33 (inactive),1.3 (inactive),-0.357,-0.803 (inactive),-2.56 (inactive),0.289
COc1ccc(NC(=O)O[C@H]2[C@H](OC(=O)Nc3ccccc3)[C@@H](OC(=O)Nc3ccccc3)[C@@H](OC)O[C@@H]2CO)cc1,-0.302 (inactive),0.113,4.49 (inactive),0.463 (inactive),0.316 (inactive),0.373 (inactive),0.256,-7.53 (inactive),-0.713 (inactive),-2.43
N#Cc1ccc(C(O)C2C=CC3C(=O)N(c4ccccc4)C(=O)C3N2Nc2ccccc2)cc1 (stereo not given),0.128 (inactive),0.135,5.39 (inactive),-0.173 (inactive),1.18 (inactive),-0.889 (inactive),1.64,-2.73 (inactive),-4.19 (inactive),-3.02
C=CCC(OC(C)=O)[C@@H]1[C@@H](N(Cc2ccc(-c3cccc(C(F)(F)F)c3)o2)C(=O)c2ccc(C)cc2)c2cc(OCCCO)ccc2N1C(=O)c1ccc2ccccc2c1 (stereo not given in full),1.86 (inactive),-0.147,2.37 (inactive),-0.0931 (inactive),0.0854 (inactive),-0.109 (inactive),-0.494,-0.401 (inactive),0.713 (inactive),1.79
COCCOC(=O)N1C(=O)[C@@]2(c3cc(C#CCNC(N)=O)ccc31)[C@H](C(=O)N1CCc3cc(OC)c(OC)cc3C1)[C@H]1C(=O)O[C@H](c3ccccc3)[C@H](c3ccccc3)N1[C@@H]2c1ccccc1OCCO,1.83 (inactive),0.479,3.14 (inactive),0.178 (inactive),0.435 (inactive),-0.244 (inactive),1.81,1.58 (inactive),1.09 (inactive),-0.672
